From publication PMC7862700, “An all-to-all approach to the identification of sequence-specific readers for epigenetic DNA modifications on cytosine” come the findings set out here.

Common to all, as to test: DAPPL (digital affinity profiling via proximity ligation, sequencing); 10 mM Tris-HCl pH 7.5, 50 mM NaCl, 1 mM DTT, 4% glycerol, room temperature, 30 min; GST-TFs on glutathione beads, 16-mer random dsDNA library, 0.1% formaldehyde crosslink after washing; high values mean tight binding
Conditions in all cases: protein: recombinant; tags: N-terminal GST; dsDNA, one strand shown

The target in one test is T1, FLI1 (Homo sapiens, UniProt Q01543 1-452).
T1 sequence: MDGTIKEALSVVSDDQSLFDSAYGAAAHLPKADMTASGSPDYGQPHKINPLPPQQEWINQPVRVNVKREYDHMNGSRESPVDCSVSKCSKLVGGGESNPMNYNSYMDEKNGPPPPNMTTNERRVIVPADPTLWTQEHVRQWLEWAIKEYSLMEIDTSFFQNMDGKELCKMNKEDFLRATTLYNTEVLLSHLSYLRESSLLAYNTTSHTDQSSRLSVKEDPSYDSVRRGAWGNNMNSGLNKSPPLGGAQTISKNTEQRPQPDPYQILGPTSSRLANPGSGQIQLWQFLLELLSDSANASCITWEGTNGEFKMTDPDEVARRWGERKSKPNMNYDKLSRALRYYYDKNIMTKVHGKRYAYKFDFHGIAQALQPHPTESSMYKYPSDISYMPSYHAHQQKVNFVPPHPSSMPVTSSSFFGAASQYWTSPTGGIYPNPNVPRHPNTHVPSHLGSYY
Put shortly:
(§1)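 Pools of DNA-barcoded human transcription factors, expressed in yeast as GST fusions on glutathione beads and combined with a tag-only sample, were incubated with 200 nmole of a 16-mer random double-stranded DNA library. Incubation took 30 min at room temperature in Tris/NaCl/DTT/glycerol buffer and was followed by washing, 0.1% formaldehyde crosslinking, proximity ligation (BsaI/T4 ligase, 1 h, 37 °C), PCR amplification and sequencing on an Illumina NextSeq500. Binding signal is the ratio of a hexamer's read frequency for a factor to its frequency for the tag-only sample.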

The target of another test is T2, ELK1 (Homo sapiens, UniProt P19419 1-428).
T2 sequence: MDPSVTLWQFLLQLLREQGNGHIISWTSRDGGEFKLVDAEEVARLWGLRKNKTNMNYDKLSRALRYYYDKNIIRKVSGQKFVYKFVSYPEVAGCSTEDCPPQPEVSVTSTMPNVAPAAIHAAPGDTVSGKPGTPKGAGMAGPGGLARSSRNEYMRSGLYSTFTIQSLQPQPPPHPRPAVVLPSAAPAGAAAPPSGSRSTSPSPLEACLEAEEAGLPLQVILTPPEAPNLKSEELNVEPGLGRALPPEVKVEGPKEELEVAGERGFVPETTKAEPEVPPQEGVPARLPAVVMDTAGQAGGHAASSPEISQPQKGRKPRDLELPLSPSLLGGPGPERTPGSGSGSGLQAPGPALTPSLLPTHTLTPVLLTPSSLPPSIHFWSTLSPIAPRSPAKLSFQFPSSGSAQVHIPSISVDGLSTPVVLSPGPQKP
Put shortly:
as §1

The target in the next test is T3, GABPA (Homo sapiens, UniProt Q06546 1-454).
T3 sequence: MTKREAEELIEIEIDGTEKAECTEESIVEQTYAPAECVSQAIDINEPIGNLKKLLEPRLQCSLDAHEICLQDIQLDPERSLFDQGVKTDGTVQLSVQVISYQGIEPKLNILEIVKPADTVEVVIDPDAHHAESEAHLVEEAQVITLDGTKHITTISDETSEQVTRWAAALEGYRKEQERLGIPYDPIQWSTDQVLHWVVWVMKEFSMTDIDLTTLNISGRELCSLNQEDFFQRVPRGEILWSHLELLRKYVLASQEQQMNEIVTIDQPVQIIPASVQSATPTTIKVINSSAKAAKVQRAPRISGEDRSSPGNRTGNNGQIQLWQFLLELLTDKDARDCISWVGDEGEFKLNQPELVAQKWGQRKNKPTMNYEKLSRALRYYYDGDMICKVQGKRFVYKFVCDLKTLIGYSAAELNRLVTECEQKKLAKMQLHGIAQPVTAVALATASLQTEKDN
The method, boiled down:
as §1

A further test concerns the target ELF1 (Homo sapiens, UniProt P32519 1-619). The method, boiled down:
as §1

Another test deals with T4, EHF (Homo sapiens, UniProt Q9NZC4 1-300).
T4 sequence: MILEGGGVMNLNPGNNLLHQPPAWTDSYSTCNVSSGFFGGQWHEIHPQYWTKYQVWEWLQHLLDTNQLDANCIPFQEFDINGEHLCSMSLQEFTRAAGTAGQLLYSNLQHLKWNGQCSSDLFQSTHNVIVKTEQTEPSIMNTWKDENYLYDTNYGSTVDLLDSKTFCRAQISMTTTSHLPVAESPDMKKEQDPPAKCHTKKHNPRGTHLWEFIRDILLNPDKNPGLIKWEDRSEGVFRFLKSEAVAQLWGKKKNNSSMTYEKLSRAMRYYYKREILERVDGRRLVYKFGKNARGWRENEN
The method, boiled down:
as §1

A further test has as its target SPI1 (Homo sapiens, UniProt P17947 1-270). The method, boiled down: as §1
The target in the next test is SPIB (Homo sapiens, UniProt Q01892 1-262). The method, boiled down:
as §1

In another test the target is ETV5 (Homo sapiens, UniProt P41161 1-510). Put shortly: as §1
The next test has as its target T5, SPIC (Homo sapiens, UniProt Q8N5J4 1-248).
T5 sequence: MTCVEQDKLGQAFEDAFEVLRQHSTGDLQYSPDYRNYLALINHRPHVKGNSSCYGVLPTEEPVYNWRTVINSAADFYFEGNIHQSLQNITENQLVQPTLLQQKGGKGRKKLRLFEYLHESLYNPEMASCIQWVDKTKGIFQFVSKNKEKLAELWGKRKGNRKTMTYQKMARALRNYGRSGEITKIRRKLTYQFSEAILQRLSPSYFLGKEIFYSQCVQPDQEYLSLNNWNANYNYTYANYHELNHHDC
The method, boiled down:
as §1

The target in a further test is ELF4 (Homo sapiens, UniProt Q99607 1-663). Put shortly:
as §1

A further test deals with ETV1 (Homo sapiens, UniProt P50549 1-477). The method, boiled down:
as §1

The target of another test is T6, ERF (Homo sapiens, UniProt P50548 1-548).
T6 sequence: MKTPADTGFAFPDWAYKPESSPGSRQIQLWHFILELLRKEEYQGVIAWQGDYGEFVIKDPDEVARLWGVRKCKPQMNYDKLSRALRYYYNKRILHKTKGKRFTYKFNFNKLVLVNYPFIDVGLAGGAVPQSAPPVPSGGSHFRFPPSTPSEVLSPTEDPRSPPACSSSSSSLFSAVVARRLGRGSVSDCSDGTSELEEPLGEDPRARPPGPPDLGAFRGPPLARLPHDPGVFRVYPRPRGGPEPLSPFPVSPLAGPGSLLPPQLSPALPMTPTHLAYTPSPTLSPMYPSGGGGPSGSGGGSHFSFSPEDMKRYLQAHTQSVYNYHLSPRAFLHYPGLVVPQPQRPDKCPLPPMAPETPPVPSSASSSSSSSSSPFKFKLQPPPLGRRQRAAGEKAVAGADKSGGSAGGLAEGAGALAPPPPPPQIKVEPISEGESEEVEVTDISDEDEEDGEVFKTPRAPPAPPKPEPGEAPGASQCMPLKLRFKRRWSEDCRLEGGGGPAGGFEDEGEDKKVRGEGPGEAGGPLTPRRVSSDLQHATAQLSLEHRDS
Put shortly:
as §1

The target in a further test is T7, ETS2 (Homo sapiens, UniProt P15036 1-469).
T7 sequence: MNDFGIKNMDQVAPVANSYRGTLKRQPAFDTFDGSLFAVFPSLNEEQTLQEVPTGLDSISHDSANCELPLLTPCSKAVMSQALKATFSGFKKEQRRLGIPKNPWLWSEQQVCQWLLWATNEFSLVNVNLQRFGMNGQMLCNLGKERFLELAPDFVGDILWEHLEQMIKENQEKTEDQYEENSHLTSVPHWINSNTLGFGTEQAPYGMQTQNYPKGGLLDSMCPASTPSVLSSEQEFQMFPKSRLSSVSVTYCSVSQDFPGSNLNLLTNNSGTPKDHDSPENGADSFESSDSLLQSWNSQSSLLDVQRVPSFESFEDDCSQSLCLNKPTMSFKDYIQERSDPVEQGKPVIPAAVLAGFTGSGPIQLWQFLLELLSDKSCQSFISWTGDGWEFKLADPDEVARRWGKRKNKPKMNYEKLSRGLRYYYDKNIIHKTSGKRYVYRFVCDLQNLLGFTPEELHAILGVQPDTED
Put shortly: as §1

Another test has as its target T8, SPDEF (Homo sapiens, UniProt O95238 1-335).
T8 sequence: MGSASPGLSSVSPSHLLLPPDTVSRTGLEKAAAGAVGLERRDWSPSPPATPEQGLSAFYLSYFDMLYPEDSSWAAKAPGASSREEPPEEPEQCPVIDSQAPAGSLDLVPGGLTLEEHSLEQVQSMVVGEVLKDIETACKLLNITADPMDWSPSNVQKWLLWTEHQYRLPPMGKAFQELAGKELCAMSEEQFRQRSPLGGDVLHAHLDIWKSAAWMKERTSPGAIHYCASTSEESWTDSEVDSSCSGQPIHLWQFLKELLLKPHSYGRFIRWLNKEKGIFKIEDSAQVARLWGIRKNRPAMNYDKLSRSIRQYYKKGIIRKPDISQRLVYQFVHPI
Put shortly: as §1

Another test concerns the target ETV6 (Homo sapiens, UniProt P41212 1-452). The method, boiled down: as §1
Another test addresses T9, ERG (Homo sapiens, UniProt P11308 1-479).
T9 sequence: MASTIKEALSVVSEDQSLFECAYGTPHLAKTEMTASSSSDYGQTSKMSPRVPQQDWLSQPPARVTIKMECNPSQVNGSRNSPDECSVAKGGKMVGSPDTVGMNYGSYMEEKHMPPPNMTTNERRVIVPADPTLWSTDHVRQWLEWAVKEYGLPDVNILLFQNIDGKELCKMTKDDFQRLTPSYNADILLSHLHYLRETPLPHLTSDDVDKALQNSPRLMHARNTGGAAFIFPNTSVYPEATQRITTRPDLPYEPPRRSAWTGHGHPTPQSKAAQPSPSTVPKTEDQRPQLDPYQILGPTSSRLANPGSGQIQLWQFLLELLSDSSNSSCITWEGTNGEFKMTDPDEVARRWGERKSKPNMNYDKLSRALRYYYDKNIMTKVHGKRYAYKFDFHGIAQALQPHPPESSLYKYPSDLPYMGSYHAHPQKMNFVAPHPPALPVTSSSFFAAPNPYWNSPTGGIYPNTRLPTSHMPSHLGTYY
The method, boiled down:
as §1

For another test, the target named is T10, ETV3L (Homo sapiens, UniProt Q6ZN32 1-361).
T10 sequence: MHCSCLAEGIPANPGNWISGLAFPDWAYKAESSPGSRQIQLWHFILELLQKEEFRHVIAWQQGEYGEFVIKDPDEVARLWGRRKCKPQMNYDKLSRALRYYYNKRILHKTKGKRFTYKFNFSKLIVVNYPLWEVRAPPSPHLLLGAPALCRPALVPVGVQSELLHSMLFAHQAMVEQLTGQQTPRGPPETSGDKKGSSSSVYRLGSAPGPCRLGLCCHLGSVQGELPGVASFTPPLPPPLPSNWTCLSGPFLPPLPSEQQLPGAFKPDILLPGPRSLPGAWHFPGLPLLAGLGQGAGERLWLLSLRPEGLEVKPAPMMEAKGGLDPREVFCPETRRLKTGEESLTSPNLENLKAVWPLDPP
Put shortly:
as §1

Sequence of ETV5 (P41161 whole entry): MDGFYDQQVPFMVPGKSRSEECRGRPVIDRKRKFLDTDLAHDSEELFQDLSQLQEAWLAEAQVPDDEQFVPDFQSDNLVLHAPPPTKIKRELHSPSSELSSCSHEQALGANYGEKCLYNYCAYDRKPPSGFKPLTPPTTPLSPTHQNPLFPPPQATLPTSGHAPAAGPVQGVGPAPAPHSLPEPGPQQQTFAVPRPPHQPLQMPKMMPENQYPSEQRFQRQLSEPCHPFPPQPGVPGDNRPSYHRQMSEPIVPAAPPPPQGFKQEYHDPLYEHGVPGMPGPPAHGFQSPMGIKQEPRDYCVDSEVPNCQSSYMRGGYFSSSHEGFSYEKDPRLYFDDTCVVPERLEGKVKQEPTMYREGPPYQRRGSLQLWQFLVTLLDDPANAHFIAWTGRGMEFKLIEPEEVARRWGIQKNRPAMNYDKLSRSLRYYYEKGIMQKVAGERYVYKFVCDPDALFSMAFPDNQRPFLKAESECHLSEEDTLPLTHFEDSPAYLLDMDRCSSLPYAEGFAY
Sequence of ELF1 (P32519 whole entry): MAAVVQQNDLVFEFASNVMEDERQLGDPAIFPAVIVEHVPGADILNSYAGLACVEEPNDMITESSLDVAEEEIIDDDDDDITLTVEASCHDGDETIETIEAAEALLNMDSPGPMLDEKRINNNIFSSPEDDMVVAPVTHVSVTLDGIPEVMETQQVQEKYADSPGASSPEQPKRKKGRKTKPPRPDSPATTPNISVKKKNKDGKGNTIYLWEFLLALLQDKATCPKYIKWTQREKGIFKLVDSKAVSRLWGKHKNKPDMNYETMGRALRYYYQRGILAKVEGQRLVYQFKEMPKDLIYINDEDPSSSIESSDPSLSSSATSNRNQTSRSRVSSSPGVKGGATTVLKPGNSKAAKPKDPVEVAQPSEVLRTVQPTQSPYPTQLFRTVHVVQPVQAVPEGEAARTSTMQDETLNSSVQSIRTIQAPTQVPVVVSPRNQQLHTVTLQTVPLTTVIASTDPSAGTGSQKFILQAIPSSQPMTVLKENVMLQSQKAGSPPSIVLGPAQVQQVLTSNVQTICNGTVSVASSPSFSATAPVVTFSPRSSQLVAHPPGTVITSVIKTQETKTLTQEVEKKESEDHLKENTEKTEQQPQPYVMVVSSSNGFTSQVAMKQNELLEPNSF
Sequence of ELF4 (Q99607 whole entry): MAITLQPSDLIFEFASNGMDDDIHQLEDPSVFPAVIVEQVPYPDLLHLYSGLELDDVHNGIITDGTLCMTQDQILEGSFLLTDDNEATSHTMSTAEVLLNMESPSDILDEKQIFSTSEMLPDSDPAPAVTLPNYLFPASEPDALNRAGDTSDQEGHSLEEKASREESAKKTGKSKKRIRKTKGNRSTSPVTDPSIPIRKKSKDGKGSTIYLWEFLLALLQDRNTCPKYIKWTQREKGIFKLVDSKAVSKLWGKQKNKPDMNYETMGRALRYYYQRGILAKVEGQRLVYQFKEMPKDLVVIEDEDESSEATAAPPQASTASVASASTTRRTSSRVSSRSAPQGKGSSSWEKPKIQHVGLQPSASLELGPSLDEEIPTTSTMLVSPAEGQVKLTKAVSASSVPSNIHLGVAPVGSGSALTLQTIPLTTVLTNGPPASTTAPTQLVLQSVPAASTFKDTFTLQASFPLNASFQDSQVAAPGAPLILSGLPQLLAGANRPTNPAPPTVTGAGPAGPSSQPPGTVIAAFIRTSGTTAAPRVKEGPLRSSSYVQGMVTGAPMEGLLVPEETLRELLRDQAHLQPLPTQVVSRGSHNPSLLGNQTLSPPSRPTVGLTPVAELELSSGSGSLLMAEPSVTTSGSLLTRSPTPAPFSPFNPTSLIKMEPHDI
Sequence of ETV1 (P50549 whole entry): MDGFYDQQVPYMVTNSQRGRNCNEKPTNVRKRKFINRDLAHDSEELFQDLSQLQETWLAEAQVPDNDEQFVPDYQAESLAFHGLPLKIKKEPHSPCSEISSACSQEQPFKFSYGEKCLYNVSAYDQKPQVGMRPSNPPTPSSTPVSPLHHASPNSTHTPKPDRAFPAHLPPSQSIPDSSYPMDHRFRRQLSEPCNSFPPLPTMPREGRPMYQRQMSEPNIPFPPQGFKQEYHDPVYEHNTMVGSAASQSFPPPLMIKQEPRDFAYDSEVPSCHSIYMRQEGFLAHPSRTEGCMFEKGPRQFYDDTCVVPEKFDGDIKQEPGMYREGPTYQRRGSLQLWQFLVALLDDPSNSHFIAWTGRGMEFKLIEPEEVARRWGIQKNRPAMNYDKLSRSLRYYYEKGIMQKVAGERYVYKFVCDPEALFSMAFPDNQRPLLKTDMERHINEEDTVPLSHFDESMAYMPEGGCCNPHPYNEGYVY
Sequence of ETV6 (P41212 whole entry): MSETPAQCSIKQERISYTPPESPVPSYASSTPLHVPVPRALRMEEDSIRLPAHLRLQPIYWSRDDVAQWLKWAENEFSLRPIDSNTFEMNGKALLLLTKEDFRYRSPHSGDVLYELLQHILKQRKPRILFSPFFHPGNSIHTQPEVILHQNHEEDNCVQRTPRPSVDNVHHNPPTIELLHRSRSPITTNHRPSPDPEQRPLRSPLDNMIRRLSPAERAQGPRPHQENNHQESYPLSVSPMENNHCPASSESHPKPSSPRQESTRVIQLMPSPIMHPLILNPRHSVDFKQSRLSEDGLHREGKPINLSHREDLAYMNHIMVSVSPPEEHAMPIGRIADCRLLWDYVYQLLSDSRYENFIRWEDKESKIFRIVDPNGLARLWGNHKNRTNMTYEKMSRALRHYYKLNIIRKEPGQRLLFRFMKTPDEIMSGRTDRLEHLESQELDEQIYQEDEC
Sequence of SPIB (Q01892 whole entry): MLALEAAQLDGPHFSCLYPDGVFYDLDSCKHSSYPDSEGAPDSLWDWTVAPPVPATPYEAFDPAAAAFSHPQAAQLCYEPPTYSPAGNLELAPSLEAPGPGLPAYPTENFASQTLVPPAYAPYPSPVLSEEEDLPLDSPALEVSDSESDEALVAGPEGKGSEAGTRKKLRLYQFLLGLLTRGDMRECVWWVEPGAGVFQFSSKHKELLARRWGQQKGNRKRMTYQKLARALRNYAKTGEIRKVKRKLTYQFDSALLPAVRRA

As to TCGTCA, the binding signal with FLI1 was 1.05 fold enrichment (6-mer frequency, TF over GST control); with ELK1, 1.09 fold enrichment (6-mer frequency, TF over GST control); with GABPA, 1.06 fold enrichment (6-mer frequency, TF over GST control); with ELF1, 1.04 fold enrichment (6-mer frequency, TF over GST control); in the test with EHF, 1.02 fold enrichment (6-mer frequency, TF over GST control); with SPI1 it was 1.02 fold enrichment (6-mer frequency, TF over GST control). Moreover, the binding signal is 1.04 fold enrichment (6-mer frequency, TF over GST control) with SPIB; 1.04 fold enrichment (6-mer frequency, TF over GST control) in the test with ETV5; 1.15 fold enrichment (6-mer frequency, TF over GST control) with SPIC; 1.11 fold enrichment (6-mer frequency, TF over GST control) in the test with ELF4; 1.09 fold enrichment (6-mer frequency, TF over GST control) with ETV1; 1.06 fold enrichment (6-mer frequency, TF over GST control) in the test with ERF. The binding signal in the test with ETS2 is 1.1 fold enrichment (6-mer frequency, TF over GST control); in the test with SPDEF it was 1.06 fold enrichment (6-mer frequency, TF over GST control); with ETV6, 1.03 fold enrichment (6-mer frequency, TF over GST control).

Regarding GGTCCT, the binding signal in the test with FLI1 was 1.02 fold enrichment (6-mer frequency, TF over GST control); in the test with ERG, 1.01 fold enrichment (6-mer frequency, TF over GST control); in the test with ELF1 it was 1.06 fold enrichment (6-mer frequency, TF over GST control); with ETV5 it was 1 fold enrichment (6-mer frequency, TF over GST control); with SPIC, 1.11 fold enrichment (6-mer frequency, TF over GST control); with ELF4, 1.02 fold enrichment (6-mer frequency, TF over GST control). For the same sequence, the binding signal was 1.16 fold enrichment (6-mer frequency, TF over GST control) with ERF; 1.03 fold enrichment (6-mer frequency, TF over GST control) with ETV3L; 1.1 fold enrichment (6-mer frequency, TF over GST control) in the test with SPDEF.
